This is an account of results in PubChem BioAssay (NCATS).

The subject of experiment [1] is Nanoluciferase (engineered Oplophorus gracilirostris luciferase). Nature of the experiment: Primary Nanoluciferase (NLuc) qHTS assay for identification of artifact compounds. (AID 1845222).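 Further: NLuc secreted into diluted conditioned medium of S16 cells; 0% = DMSO and -100% = no enzyme.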 The following applies: NLuc-conditioned medium, Nano-Glo luminescence, 5 min; series mostly up to 54.1 µM. The gist of the method: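 qHTS format, against NLuc in S16 cell-conditioned medium. Nano-Glo substrate 1:100 was added after 15 min at room temperature. Luminescence was taken after a further 5 min.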
On the technique in general: Quantitative high-throughput screening tests each substance at several concentrations.

The nature of experiment [2]: Primary redox qHTS assay for identification of artifact compounds. (AID 1845223).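 Further: 0% = DMSO and 100% = reference compound.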 The following applies: Amplex Red/HRP redox cycling with DTT, fluorescence; series mostly up to 53.8 µM. An outline of the steps:
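Amplex Red (25 uM) and HRP (250 mU/mL) in HBSS, with compounds for 15 min, then 250 uM DTT for 30 min, room temperature, dark. Fluorescence 525/598 nm read; normalized to DMSO and 10 uM DA3003; Hill fit.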

Experiment [3] is described as follows: qHTS profiling for inhibitors of Plasmodium falciparum proliferation (AID 504749). Further: potency means the concentration at half of the fitted maximal effect.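 On activity, negative = inhibition: 0% = DMSO vehicle and full inhibition = artemisinin control.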 On all read-outs here: nearly all actives have a fitted effect of over 60% in size. The following applies: P. falciparum in erythrocytes, SYBR Green DNA, 72 h; for activity, negative = inhibition: at 28.7 µM (top of the series). An outline of the steps:
(§1)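 Readout was DNA-dye fluorescence from lysed cultures, ex 485/em 535 nm. Parasitized red cells had grown 72 h with compound; data scaled between 0.29 uM artemisinin and DMSO wells and corrected using vehicle-only plates.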

The test system of a further experiment is 3D7. The experiment is described as above. Particulars: P. falciparum in erythrocytes, SYBR Green DNA, 72 h; series mostly up to 28.7 µM. An outline of the steps:
as §1

The subject of the next experiment is 7G8. The experiment is described as above. Particulars: P. falciparum in erythrocytes, SYBR Green DNA, 72 h; series mostly up to 28.7 µM. An outline of the steps: as §1
Experiment [4] is described as follows: qHTS drug screen for cell cycle checkpoint inhibitors in PARPi-resistant BRCA-mutant ovarian cancer cell lines. (AID 1963452; calls by dose curve; further: potency means the concentration at half of the fitted maximal effect). The following applies: PEO1/OlaR viability, CellTiter-Glo luminescence, 96 h; for Z-AUC: stronger effect = lower value. The gist of the method: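 PEO1, PEO4 and PEO1/OlaR ovarian cancer cells, 600 per well, exposed 96 h at 37C to a dilution series. Viability read by CellTiter-Glo luminescence, normalized to DMSO and empty wells; activity summarized as Z-AUC.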

In another experiment the test system is AA1029. Nature of the experiment: qHTS profiling for inhibitors of Plasmodium falciparum proliferation (AID 504749). Further: nearly all actives have a fitted effect of over 60% in size. Further: potency means the concentration at half of the fitted maximal effect.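 On activity, negative = inhibition: 0% = DMSO vehicle and full inhibition = artemisinin control.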 The following applies: P. falciparum in erythrocytes, SYBR Green DNA, 72 h; series mostly up to 28.7 µM. An outline of the steps:
as §1

In a further experiment the test system is AS120. Described as above. Particulars: P. falciparum in erythrocytes, SYBR Green DNA, 72 h; series mostly up to 28.7 µM. An outline of the steps:
as §1

A further experiment deals with ATS189. The description is as above. The following applies: P. falciparum in erythrocytes, SYBR Green DNA, 72 h; series mostly up to 28.7 µM. The gist of the method: as §1
Where [5] appears, read: measured here: PEO1 parental Z-AUC.

Records with an inconclusive call do not appear. Activity calls are given as the source filed them. Unless noted, the call rests on the fitted dose curve; in most records, active means well fitted curve in the direction sought with a large enough effect; inconclusive means small, poorly fitted or top-dose-only effect, or another doubt; inactive means no such curve, though single readings can be large; an effect the other way counts as inactive or inconclusive.

Consider `O=C(CCCN1CC=C(n2c(=O)[nH]c3ccccc32)CC1)c1ccc(F)cc1`, for which the molecule was called inactive in experiment [1] and in [2].

Turning to `CN(C)CCN1C(=O)c2ccccc2N(C)c2ccccc21`, the figures for the activity, negative = inhibition in [3] (parasite line A) and in experiment [3] (parasite line B) were -2.77% (inactive) and 8.88% (inactive), respectively. In addition, the Potency result in the experiment with 3D7 was “inactive”.

In the case of `CN1CCN(C2=Nc3cc(F)ccc3Cc3ccccc32)CC1`, the activity, negative = inhibition in experiment [3] (parasite line A) was -5.08% (inactive); in experiment [3] (parasite line B), -0.186% (inactive). For the same molecule, in the experiment with 3D7, the Potency result is “inactive”. The Potency in the experiment on 7G8 was 12.6 µM (active).

Consider `O=c1[nH]c(=O)n([C@H]2C[C@H](O)[C@@H](CO)O2)cc1F`, for which the Potency in experiment [4] was 0.245 µM (active). Moreover, the Z-AUC in experiment [4] (setting [5]) is -1.95; in experiment [4] (measured here: PEO4 Z-AUC), -1.41. The activity, negative = inhibition in experiment [3] (parasite line A) is 0.388% (inactive); in [3] (parasite line B), -0.681% (inactive). The Potency entry with 3D7, in the experiment on AA1029, with AS120 and in the experiment on ATS189 was “inactive” each time.

As for `CC[C@]12CCCN3CCc4c(n(c5ccccc45)C(=O)C1)[C@@H]32`, the result in experiment [1] and in [2] was inactive.

As to `CC(=O)O[C@]1(C(C)=O)CC[C@H]2[C@@H]3C=C(C)C4=CC(=O)CC[C@]4(C)[C@H]3CC[C@@]21C`, the Z-AUC was 0.958 (inactive) in [4], 0.601 in experiment [4] (setting [5]) and 0.47 in experiment [4] (measured here: PEO4 Z-AUC).

Turning to `Cc1ccc(O)c([C@H](CCN(C(C)C)C(C)C)c2ccccc2)c1`, the Z-AUC was -0.294 (inactive) in experiment [4], -0.8 in experiment [4] (setting [5]) and -0.815 in [4] (measured here: PEO4 Z-AUC). The Potency was 7.08 µM (active) in [3] (parasite line A); 3.98 µM (active) in experiment [3] (parasite line B); 6.31 µM (active) in the experiment on 3D7; 1 µM (active) in the experiment on 7G8; 3.16 µM (active) in the experiment on AA1029; 2.51 µM (active) with AS120. In addition, the Potency with ATS189 is 3.98 µM (active).

As to `CCCCCCCCCCCCCCCCO`, the figures for the activity, negative = inhibition in [3] (parasite line A) and in experiment [3] (parasite line B) were 1.6% (inactive) and 8.58% (inactive), respectively. The Potency result with 3D7, in the experiment on 7G8, in the experiment on AA1029 and with AS120 was “inactive” each time.

Turning to `C=C[C@H]1CN2CC[C@H]1C[C@H]2[C@H](O)c1ccnc2ccc(OC)cc12`, the call in [1] and in [2] was inactive.

`C=C[C@H]1CN2CC[C@H]1C[C@@H]2[C@@H](O)c1ccnc2ccc(OC)cc12`: the Z-AUC is -0.544 (inactive) in [4], -0.182 in experiment [4] (setting [5]) and -0.0481 in [4] (measured here: PEO4 Z-AUC).

Turning to `Cc1cccc(C)c1NC(=O)c1ccccc1C(=O)O`, the activity, negative = inhibition is 19.5% (inactive) in experiment [3] (parasite line A) and 8.59% (inactive) in experiment [3] (parasite line B). The Potency result in the experiment on 3D7, with 7G8, in the experiment on AA1029, in the experiment on AS120 and in the experiment on ATS189 was “inactive” each time.

On to `CNCCCCOc1ccccc1Cc1ccccc1`, for which the activity, negative = inhibition in experiment [3] (parasite line A) is -10.8% (inactive); in experiment [3] (parasite line B), -10.9% (inactive). In the experiment with 3D7, the Potency entry is “inactive”. In addition, the results for the Potency in the experiment with 7G8 and with AA1029 were 6.31 µM (active) and 5.01 µM (active), respectively.

As to `CCOC(=O)[C@H](CCc1ccccc1)N[C@@H](C)C(=O)N1[C@H](C(=O)O)C[C@@H]2CCC[C@@H]21`, the Z-AUC was -0.637 (inactive) in experiment [4], -0.134 in experiment [4] (setting [5]) and -0.409 in [4] (measured here: PEO4 Z-AUC).

With `COc1cc([C@H]2Oc3cc([C@H]4Oc5cc(O)cc(O)c5C(=O)[C@@H]4O)ccc3O[C@@H]2CO)ccc1O`, the Z-AUC in experiment [4] is 1.43 (inactive); in experiment [4] (setting [5]), 1.29; in experiment [4] (measured here: PEO4 Z-AUC) it was 0.956. Further, the activity, negative = inhibition in experiment [3] (parasite line A) was -10.1% (inactive); in [3] (parasite line B), -14.4% (inactive). For the same molecule, the Potency entry in the experiment with 3D7, in the experiment with AA1029 and in the experiment with ATS189 was “inactive” in each case. Besides, the Potency with 7G8 is 11.2 µM (active).

As to `CCc1oc2ccccc2c1C(=O)c1cc(I)c(O)c(I)c1`, the activity, negative = inhibition was -1.64% (inactive) in [3] (parasite line A) and -5.21% (inactive) in [3] (parasite line B). Also, the Potency entry in the experiment on 3D7, in the experiment on 7G8, in the experiment with AA1029, in the experiment with AS120 and in the experiment on ATS189 was “inactive” each time.

In the case of `CCN(CC)CCNC(=O)COc1ccc(OC)cc1`, the activity, negative = inhibition in experiment [3] (parasite line A) was 19.5% (inactive); in [3] (parasite line B), 3.1% (inactive). Also, the Potency result in the experiment with 3D7, with 7G8, with AA1029, in the experiment with AS120 and in the experiment on ATS189 was “inactive” in each case.

Turning to `COc1ccc(-c2cc(C(F)F)nn2-c2ccc(S(N)(=O)=O)cc2)cc1F`, the activity, negative = inhibition in experiment [3] (parasite line A) is 1.08% (inactive); in experiment [3] (parasite line B) it was -0.185% (inactive). The Potency entry in the experiment with 3D7, with 7G8, in the experiment on AA1029, with AS120 and in the experiment on ATS189 was “inactive” each time.

Regarding `NC(N)=NCc1cccc(I)c1`, the activity, negative = inhibition in experiment [3] (parasite line A) is -25.5% (inactive); in [3] (parasite line B), -23.4% (inactive). The Potency entry with 3D7, with 7G8, in the experiment on AA1029, in the experiment on AS120 and with ATS189 was “inactive” each time.

In the case of `Nc1nc(-c2ccccc2)c(Br)c(=O)[nH]1`, the figures for the activity, negative = inhibition in experiment [3] (parasite line A) and in [3] (parasite line B) were -7.1% (inactive) and 1.53% (inactive), respectively. Moreover, the Potency result in the experiment on 3D7, in the experiment on 7G8, with AA1029, in the experiment with AS120 and in the experiment with ATS189 was “inactive” in each case.

For `CC(=O)Nc1ccc(CC(=O)O)cc1`, the activity, negative = inhibition in [3] (parasite line A) was 9.92% (inactive); in experiment [3] (parasite line B), 11.5% (inactive). The Potency entry with 3D7, in the experiment with 7G8, in the experiment with AA1029, in the experiment on AS120 and in the experiment with ATS189 was “inactive” in each case.

As for `CCOc1ccc(NC(C)=O)cc1`, the activity, negative = inhibition was -9.23% (inactive) in experiment [3] (parasite line A) and 8.77% (inactive) in experiment [3] (parasite line B). The Potency entry in the experiment with 3D7, with 7G8, in the experiment on AA1029, in the experiment on AS120 and in the experiment with ATS189 was “inactive” in each case.

Regarding `O=C(O)CCNC(=O)c1ccccc1`, the values for the activity, negative = inhibition in [3] (parasite line A) and in experiment [3] (parasite line B) were 0.623% (inactive) and 11.8% (inactive), respectively. Moreover, the Potency entry with 3D7, with 7G8, in the experiment with AA1029, in the experiment on AS120 and in the experiment on ATS189 was “inactive” in each case.

In the case of `CC(=O)Nc1ccc(S(=O)(=O)Nc2ccc([N+](=O)[O-])cc2)cc1`, the results for the activity, negative = inhibition in experiment [3] (parasite line A) and in [3] (parasite line B) were -0.674% (inactive) and 0.755% (inactive), respectively. Further, the Potency entry in the experiment with 3D7, with 7G8, in the experiment on AA1029, with AS120 and with ATS189 was “inactive” each time.

On to `C[N+]1(CC2COC(c3ccccc3)(C3CCCCC3)O2)CCCCC1` (stereo not drawn), for which the Potency in experiment [3] (parasite line A) was 2.82 µM (active); in experiment [3] (parasite line B), 4.47 µM (active); with 3D7, 7.08 µM (active); with 7G8, 2.51 µM (active); in the experiment with AA1029, 5.01 µM (active); in the experiment on AS120 it was 7.08 µM (active). For the same molecule, in the experiment with ATS189, the Potency is 8.91 µM (active).
